Reference: the supplement of paper PMC7156485
Where “and” joins values, the source holds several entries; their conditions need not be identical. Equal entries are not always repeated. Structures can show the parent of a compound that is named as a salt.

Test system: HCC1569
Assay: H1.0 immunofluorescence intensity relative to DMSO (% of DMSO); higher = stronger H1.0 induction, active = 140 or more
Conditions: concentration: 10 µM; 24 h
In short: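 After 24 h at 37 °C with compounds at 10 µM, in triplicate, HCC1569 and TDF cells were fixed with 3.7% formaldehyde. Immunostaining used a rabbit anti-H1.0 antibody and an AlexaFluor 647 secondary, with DAPI, and six fields per well were imaged at ×10. H1.0 nuclear intensity or cell number is presented as percent of the plate control, from the median of replicates, with HCC1569 values smoothed for positional effects.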
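Note: TDF is a line of transformed human dermal fibroblasts of mesenchymal origin.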

H1.0 immunofluorescence intensity, inactive:
O=C(O)c1ccccc1Nc1cccc(C(F)(F)F)c1 [Flufenamic acid] 106
CN(C)CCOC(C)(c1ccccc1)c1ccccn1.O=C(O)CCC(=O)O (stereo not given) [Doxylamine succinate] 87.7
Br.CCSC(=N)N [S-Ethylisothiourea hydrobromide] 88
NCC1OC(OC2C(CO)OC(OC3C(O)C(N)CC(N)C3OC3OC(CN)C(O)C(O)C3N)C2O)C(N)C(O)C1O (stereo not given) [Neomycin] 91.8
CN(c1ncccc1CNc1nc(Nc2ccc3c(c2)CC(=O)N3)ncc1C(F)(F)F)S(C)(=O)=O 118
O=C(O)C1=CC(=C(c2ccc(O)c(C(=O)O)c2)c2ccc(O)c(C(=O)O)c2)C=CC1=O [Aurintricarboxylic acid] 85.8
CCCCCC=CCC=CC=CC=CC(SCC(N)C(=O)NCC(=O)O)C(O)CCCC(=O)O (stereo not given) [Leukotriene D4] 97.3
CC(=O)Oc1ccccc1C(=O)Nc1ncc([N+](=O)[O-])s1 [2-{[(5-nitro-1,3-thiazol-2-yl)amino]carbonyl}phenyl acetate] 103
C=CCn1c(=O)c2c(nc(-c3ccc(S(=O)(=O)O)cc3)n2C)n(C)c1=O [1-Allyl-3,7-dimethyl-8-p-sulfophenylxanthine] 105
c1ccc2c(-c3ccncc3)c[nH]c2c1 [Rho Kinase Inhibitor III, Rockout] 118
CS(=O)(=O)O.O=C1Nc2ccc(-c3cccnc3)cc2C1=Cc1ccc[nH]1 [JAK3 Inhibitor VI] 130
CNc1cc2c(Nc3cccc(Br)c3)ncnc2cn1 135
COc1ccc2c(c1)c(CC(=O)O)c(C)n2C(=O)c1ccc(Cl)cc1 [Indomethacin] 102
COc1ccccc1O [Guaiacol] 107
CN(C)c1ccc(C=C2C(=O)Nc3ccccc32)cc1 114 and 102 and 125
Cc1cc(C(C)(C)C)c(O)c(C)c1CC1=NCCN1.Cl [Oxymetazoline hydrochloride] 94.9
O=C(O)Cc1c[nH]c2ccc(O)cc12 [5-Hydroxyindolacetic acid] 97.9
COc1cc2ncc(-c3ccccc3)nc2cc1OC 107
CCC1OC(=O)C(C)C(OC2CC(C)(OC)C(O)C(C)O2)C(C)C(OC2OC(C)CC(N(C)C)C2O)C(C)(O)CC(C)C(=NOCOCCOC)C(C)C(O)C1(C)O (stereo not given) [Roxithromycin] 92.1
Cc1ccccc1CNc1ncnc2c1ncn2C1OC(CO)C(O)C1O (stereo not given) [Metrifudil] 91.4
O=C1c2cccc(O)c2C(=O)c2c(O)cc(CO)cc21 [Aloe-emodine] 99.5
C=CCc1ccc(O)c(-c2ccc(O)c(CC=C)c2)c1 [Honokiol] 101
C#CC1(O)CCC2C3C(C)CC4=C(CCC(=O)C4)C3CCC21C (stereo not given) [Tibolone] 110
Cl.NC(=NCc1ccccc1)NC(=O)c1nc(Cl)c(N)nc1N [Benzamil hydrochloride] 105
CCN(Cc1ccccc1)C(=O)Cn1c(=O)n(C)c2cnc(-c3ccccc3)nc21 123
O=C1NC(C(=O)O)CS1 (stereo not given) [Procysteine] 98.1
O=C(O)c1cn(C2CC2)c2cc(N3C[C@@H]4C[C@H]3CN4)c(F)cc2c1=O 102
O=C(NCCO)c1cc(C(=O)NCCO)cc(C(=O)NCCO)c1 96.8
CCCCCCCCCCCCCCCC(O)C(N)CO (stereo not given) [Dihydrosphingosine] 106
C[N+]1(CCCCC[N+]2(C)CCCC2)CCCC1.O=C([O-])C(O)C(O)C(=O)O.O=C([O-])C(O)C(O)C(=O)O [Pentolinium di[L(+)-tartrate]] 101
CCCCCCCCCCCCCCCCOCC(CO)OC (stereo not given) [1-Hexadecyl-2-O-methyl-glycerol] 98.4
CC1C(=O)OC2CC34C5CC(C(C)(C)C)C36C(OC(=O)C6O)OC4(C(=O)O5)C21O (stereo not given) [Ginkgolide A] 95.8
CCOC(=O)C1=C(C)NC(C)=C(C(=O)OC)C1c1cccc(Cl)c1Cl (stereo not given) [Felodipine] 97.5
CC(=O)OC1CC2(C)C(CC(O)C3C4(C)CCC(O)C(C)C4CCC32C)C1=C(CCC=C(C)C)C(=O)[O-].[Na+] (stereo not given) [Fusidic acid sodium] 83.5
CN1C(CC(=O)c2ccccc2)CCCC1CC(O)c1ccccc1.Cl (stereo not drawn) [alpha-Lobeline hydrochloride] 103
Cc1cc(CS(=O)(=O)c2ccccc2)cc(OCc2ccc(CN3CCC[C@@H]3CO)cc2)c1 [PF-543 hydrochloride] 122
OCC1OC(n2cnc3c(Nc4ccccc4)ncnc32)C(O)C1O (stereo not given) [N6-Phenyladenosine] 104
OCCN1CCN(CCCN2c3ccccc3Sc3ccc(Cl)cc32)CC1 [Perphenazine] 140
C=CCc1ccc(O)c(-c2cc(CC=C)ccc2O)c1 [Magnolol] 83
CCc1c(CC(N)=O)c2cc(OCCCP(=O)(O)O)ccc2n1Cc1ccccc1 101
